Results published in publication PMC4336329 (PLoS ONE, 2015).
The whole screen tested about 310,000 compounds, of which about 2,200 (0.71%) showed an effect of 50% or more. The effect is printed as a negative number. Many of the other results were omitted from the sample, so strong results are more common in it than they were.

target: human ether-à-go-go-related gene (hERG) potassium channel (human, UniProt Q12809); experiment: primary screen, population patch clamp on CHO cells stably expressing hERG; higher = less effect of the substance
Sequence (Q12809 whole entry, looked up): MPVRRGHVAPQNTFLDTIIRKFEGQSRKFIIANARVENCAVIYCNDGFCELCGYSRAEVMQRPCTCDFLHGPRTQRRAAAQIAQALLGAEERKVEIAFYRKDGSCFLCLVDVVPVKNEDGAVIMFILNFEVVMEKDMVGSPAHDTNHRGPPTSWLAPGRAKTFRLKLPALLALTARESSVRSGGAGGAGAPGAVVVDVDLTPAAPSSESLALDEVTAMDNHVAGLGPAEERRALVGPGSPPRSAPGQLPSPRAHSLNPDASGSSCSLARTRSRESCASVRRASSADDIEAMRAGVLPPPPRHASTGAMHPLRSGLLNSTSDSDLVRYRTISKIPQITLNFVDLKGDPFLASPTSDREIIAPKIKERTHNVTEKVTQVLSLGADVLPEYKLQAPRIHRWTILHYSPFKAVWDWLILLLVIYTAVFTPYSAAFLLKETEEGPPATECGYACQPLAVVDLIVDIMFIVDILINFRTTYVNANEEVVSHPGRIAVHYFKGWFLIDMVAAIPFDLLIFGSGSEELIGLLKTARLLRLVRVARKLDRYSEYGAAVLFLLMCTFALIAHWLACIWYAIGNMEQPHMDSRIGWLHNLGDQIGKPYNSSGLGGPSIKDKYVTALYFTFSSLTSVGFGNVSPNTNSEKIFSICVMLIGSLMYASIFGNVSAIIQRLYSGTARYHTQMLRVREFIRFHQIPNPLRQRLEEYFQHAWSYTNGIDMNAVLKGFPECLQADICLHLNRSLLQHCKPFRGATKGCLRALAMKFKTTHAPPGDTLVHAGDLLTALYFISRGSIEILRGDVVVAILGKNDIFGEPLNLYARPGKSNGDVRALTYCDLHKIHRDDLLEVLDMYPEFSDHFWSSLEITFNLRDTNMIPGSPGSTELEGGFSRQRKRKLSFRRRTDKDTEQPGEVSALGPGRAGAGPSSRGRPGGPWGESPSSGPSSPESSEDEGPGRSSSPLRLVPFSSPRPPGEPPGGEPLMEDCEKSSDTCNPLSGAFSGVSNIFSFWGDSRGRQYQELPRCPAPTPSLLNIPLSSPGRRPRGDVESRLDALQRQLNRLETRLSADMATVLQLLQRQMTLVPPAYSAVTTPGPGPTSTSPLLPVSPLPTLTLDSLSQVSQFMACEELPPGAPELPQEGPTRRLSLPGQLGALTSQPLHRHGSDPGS

Structure (SMILES)	hERG current change (%, negative = inhibition) at 1uM
CCN1CCCC1Cn1cnc2c([nH]c3ccc(OC)cc32)c1=O (centres unmarked)	-58.5%
CCn1ccnc1CN1CCCC(C(=O)c2cccc(C(F)(F)F)c2)C1 (centres unmarked)	1.55%
OCCOCCn1c(C2CCCN2c2nc(-c3ccc(F)cc3)cs2)nc2cc(Cl)c(Cl)cc21 (centres unmarked)	-0.144%
O=[N+]([O-])c1cccc2c(N3CCOCC3)ccnc12	10%
CCOc1ccc2nc(C)cc(Nc3ccc(N4CCOCC4)cc3)c2c1.Cl	-60.6%
Cc1ccc(C(C)NC(=O)CSc2ccc(S(=O)(=O)N3CCOCC3)cn2)cc1C (centres unmarked)	5.8%
COC(=O)c1sc(Nc2ccccc2)nc1C	13.5%
COc1ccc(C(=O)N/C(=C\c2ccccc2)C(=O)NCCCn2ccnc2)cc1	-18.2%
CCCOc1ccc(OCCN2CCCC(C)C2)cc1.O=C(O)C(=O)O (centres unmarked)	0.638%
CCOc1ccc(Cc2noc3c2C(=O)CCC3)cc1OCC	23.3%
CCOC(=O)c1c(NC(=S)Nc2ccc(OCC)cc2)sc2c1CCN(C)C2	-11%
CCOCCCNC(=O)CNC(=S)N(Cc1ccccc1F)C1CCCCC1	-6.79%
COCCCNC(=O)CC(C)c1ccccc1 (centres unmarked)	8.27%
CN(C)c1ccc(CN(C(=O)/C=C/c2ccco2)C2CCS(=O)(=O)C2)cc1 (centres unmarked)	11.7%
O=C(NC1CCCCCC1)c1cc(=O)[nH]c2ccc(S(=O)(=O)N3CCOCC3)cc12	1.03%
CC(C(=O)N1CCN(c2ccccc2)CC1)N1C(=O)C2CC=CCC2C1=O (centres unmarked)	10.3%
Cc1nn(CC(=O)OCC(=O)Nc2ccccc2[N+](=O)[O-])c(C)c1[N+](=O)[O-]	7.87%
Cc1ccc2nc3c(cc2c1)c(NC(=O)C(C)(C)C)nn3CC(C)C	7.75%
CN1CSC2=C(C#N)C(c3cccc(OCc4ccccc4)c3)CC(=O)N2C1 (centres unmarked)	4.22%
CCOc1cc(CN2CCCC(CO)(Cc3ccc(F)cc3F)C2)ccc1OC (centres unmarked)	-10.8%
O=C(CN1CCN(C/C=C/c2ccccc2)CC1)NC(=O)NC1CCCCC1	-69.7%
Cc1ccc(CN2CCN(Cc3cnc(C)s3)CC2CCO)cc1 (centres unmarked)	-0.701%

Structure (SMILES)	hERG current change (%, negative = inhibition) at 1uM
Cc1ccc(NC(=O)CSc2nnc(-c3ccco3)o2)c(C)c1	17.5%
CCN(CC)CCSc1nnc2c3ccccc3n(CCc3ccccc3)c2n1	-18.1%
CCOc1ccc(Nc2ncnc3c2cnn3Cc2ccccc2)cc1	8.72%
O=C(NC1CCN(Cc2ccc(F)cc2)CC1)c1ccccc1	-15.9%
Cc1ccc(C(=O)Oc2coc(CSc3nnc(NC(=O)c4cccs4)s3)cc2=O)cc1	13.4%
CCOC(=O)C1(CC2CC2)CCN(Cc2cn[nH]c2-c2ccccc2)CC1	-65.5%
CSc1ncc(Cl)c(C(=O)[O-])n1.[NH3+]CCc1ccccc1	0.119%
O=C(c1ccc(-n2cccc2)cc1)N1CCN(Cc2ccccc2)CC1	-59.9%
CN1CCCN(C(=O)c2ccc(Cl)s2)CC1	-50.5%
O=C(CCc1ccccc1)Nc1sc2c(c1C(=O)O)CCCC2	20.1%
O=C(CN1CCN(C(=O)C2CC2)CC1)Nc1cc(C(F)(F)F)cc(C(F)(F)F)c1	-5.9%
O=C(NCCCn1ccnc1)c1ccc(N2CCCCC2)c([N+](=O)[O-])c1	-54.1%
O=C(NCCN1CCOCC1)/C(=C/c1ccc(F)cc1)NC(=O)c1ccccc1	-58.4%
COCCCn1c(SCC(=O)NCc2ccccc2)nc2ccccc2c1=O	-8.03%
CCN1C(=O)[C@H]2[C@@H](c3ccc(Cl)cc3)N3C(=O)CN(Cc4ccccc4)C(=O)[C@@]3(C)[C@H]2C1=O	10.9%
CN1CCCN(CC(O)COCc2cccs2)CC1 (centres unmarked)	5.43%
CC1CCC(NC(=O)CN2CCCN(Cc3ccc(F)cc3Cl)C2=O)CC1 (centres unmarked)	8.34%
CC(C)=CCOc1ccc2c(C)c(CC(=O)N3C[C@H]4C[C@@H](C3)c3cccc(=O)n3C4)c(=O)oc2c1C	-18.5%
N#CNC(N)=Nc1cccc(Cl)c1	16.4%
OC(CNCCc1ccc(Cl)cc1)COc1cc(Cl)ccc1Cl (centres unmarked)	2.52%
Cc1ccc(OCCCCN2CCC(C)CC2)cc1.O=C(O)C(=O)O	-0.565%
Cc1ccc(NC(=O)/C(=C\c2cccs2)NC(=O)c2ccccc2)cc1	-1.02%
